Measured values as given in PubChem BioAssay AID2540 (Sanford-Burnham Center for Chemical Genomics, 2010).
The whole screen tested about 330,000 compounds, of which about 4,100 (1.2%) were called active. Cut-off read from the data, not from the text of the source: active = inhibition above about 50%; inactive = the rest. Many of the other results were omitted from the sample, so actives are more common in it than they were.

Target: Sentrin-specific protease 8 (Homo sapiens) (UniProt Q96LD8)
Assay: blockers of human SENP8 peptidase activity – biochemical, luminescence, primary screen (AID 2540)
Details: purified SENP8, Z-RLRGG-aminoluciferin cleavage, at 10 µM, hits give high values

Chain of Sentrin-specific protease 8 (Homo sapiens) (Q96LD8 whole entry, looked up): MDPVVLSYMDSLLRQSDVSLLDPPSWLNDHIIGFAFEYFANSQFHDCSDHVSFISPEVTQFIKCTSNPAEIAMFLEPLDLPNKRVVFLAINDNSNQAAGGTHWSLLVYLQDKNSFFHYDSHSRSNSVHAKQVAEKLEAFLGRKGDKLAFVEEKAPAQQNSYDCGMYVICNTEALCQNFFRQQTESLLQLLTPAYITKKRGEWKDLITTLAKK

| SMILES | inhibition |
| --- | --- |
| Cc1ccc(NC(=O)CSc2nnc(CNC(=O)c3ccccc3F)o2)cc1 | 0.136% (inactive) |
| CN1CCN(c2ccc(NC(=O)c3ccc4c(c3)OCCO4)cc2Cl)CC1 | 3.49% (inactive) |
| CSc1ccc(/C=N/NC(=O)c2cccc(Cl)c2)cc1 | 89.4% (active) |
| COC(=O)c1ccc(/C=N/N2C(C)CCCC2C)cc1 (stereo unspecified) | -6.16% (inactive) |
| COc1ccc(C(=O)Nc2nc(-c3ccc(S(=O)(=O)N4CCOCC4)cc3)cs2)cc1 | -0.876% (inactive) |
| N#CCCN(C(=O)COC(=O)c1ccc2c(c1)OCCO2)c1ccccc1 | 10% (inactive) |
| Brc1ccc(-c2noc(-c3ccccc3)n2)o1 | 73% (active) |
| Cc1cc(=O)oc2c(C(=O)c3ccccc3)c(OCC(N)=O)ccc12 | 5.39% (inactive) |
| Cc1ccc(-n2nc3ccc(NC(=O)/C=C/c4ccco4)cc3n2)cc1C | 15.4% (inactive) |
| O=C(O)c1ccc(/C=N/Nc2nc(N3CCCCC3)nc(N3CCCCC3)n2)cc1 | -10.8% (inactive) |
| CC(Sc1nncn1C)C(=O)NCCC1=CCCCC1 (stereo unspecified) | 5.55% (inactive) |
| O=C(Nc1cccc2ccccc12)c1onc2c1CCCC2 | 71.5% (active) |
| NC1=NN(c2cccc(C(=O)O)c2)C(=O)C1 | -5.54% (inactive) |
| O=[N+]([O-])c1cc(S(=O)(=O)NCCc2ccccn2)ccc1Cl | -1.07% (inactive) |
| CCOC(=O)c1ccc(NC(=O)c2c(NCc3ccccc3)[nH]c(=O)[nH]c2=O)cc1 | 0.312% (inactive) |
| CN1CCN(C2Cc3ccc(Cl)cc3Sc3ccc(F)cc32)CC1 (stereo unspecified) | -10.9% (inactive) |
| O=C(Nc1c2c(nn1-c1ccc(F)cc1)CS(=O)C2)C12CC3CC(CC(C3)C1)C2 (stereo unspecified) | -3.44% (inactive) |
| CCN(C(=O)COc1cccnc1[N+](=O)[O-])C1CCS(=O)(=O)C1 (stereo unspecified) | 1.37% (inactive) |
| O=C(Cn1c(=S)nc2ccccn21)N1CCc2ccccc2C1 | 0.682% (inactive) |
| COc1cc2ccccc2cc1C(=O)Nc1nc(C)c(C(C)=O)s1 | -0.787% (inactive) |
| COc1ccc(OC)c(-c2csc(-c3cccs3)n2)c1 | -5.23% (inactive) |
| CC(=O)N(C1=C(Cl)C(=O)c2ccccc2C1=O)c1ccc(C(=O)O)cc1 | 61.8% (active) |
| CCOc1ccc(C(=O)Nc2cccc(SC)c2)cc1 | 82.4% (active) |
| Cc1cc(O)cc(O)c1C(=O)Cc1cnn(-c2ccccc2)c1 | -5.32% (inactive) |
| CCOC(=O)C1CCCN(C(=O)COc2ccc(N(C)S(=O)(=O)c3ccc(C)cc3)cc2)C1 (stereo unspecified) | -0.395% (inactive) |
| CCc1ccc(NC(=O)CCNS(=O)(=O)c2cccs2)cc1 | -0.839% (inactive) |
